According to PubChem BioAssay:
Activity calls are given as the source filed them.

Tests used:
[1] = test system: PRMT1 (protein arginine N-methyltransferase 1); assay: PRMT1 binders on small-molecule microarrays, primary screen, biochemical, small-molecule microarray, 635 nm fluorescence (AID 1088); details: small-molecule microarray binding, higher = more signal;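 also: binding of Prmt1 protein to compounds spotted on small-molecule microarray slides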
[2] = yeast growth modulation, basal conditions, primary screen, YJM789 clinical isolate, OD600, 24 h (AID 1089);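 also: growth of clinical yeast isolate S. cerevisiae YJM 789 seeded 1000 cells per well; test concentration not given here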; details: S. cerevisiae YJM789 growth, higher = more signal, called active from +8 up or from −8 down
[3] = fission yeast growth modulation, primary screen, strain 972, OD600, 24 h, no modulator (AID 1090);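 also: basal condition with compound alone and no growth modifier present; test concentration not given here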; details: S. pombe 972 growth, higher = more signal, called active from +8 up or from −8 down
[4] = S. cerevisiae growth modulation with rapamycin, primary screen, strain BY4716, OD600, 96 h (AID 1091); details: higher = more signal, called active from +8 up or from −8 down; also: test concentration not given here
[5] = molecular target: Torsin-1A-interacting protein 2 (Homo sapiens) (UniProt Q8NFQ8); assay: LULL1 binders on small-molecule microarray, primary screen, cell lysate, human LULL1 lysate, 635/667 nm fluorescence (AID 1092); details: hLULL1 lysate binding, 635 nm fluorescence, higher = more signal;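 also: probe is lysate of COS7 cells overexpressing human LULL1; score merges per-feature 667 nm fluorescence with signal-to-noise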
[6] = E. coli growth modulation, two-sided OD650, primary screen, E. coli filamentation project, strain DRC41, 24 h (AID 1093); details: OD650, 24 h, higher = more signal, called active from +8 up or from −8 down;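 also: MC1000 strain lacking acrAB efflux and sulA so SOS filamentation is blocked; test concentration not given here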
[7] = small-molecule microarray binders of probe aLefty2, primary screen, biochemical, biotinylated probe, 635/667 nm fluorescence (AID 1094); details: higher = more signal;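 also: score merges spot fluorescence near 667 nm with spot signal-to-noise ratio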
[8] = test system: Noggin (protein binding on small-molecule microarray); assay: Noggin binders on small-molecule microarray, primary screen, biochemical, 635/667 nm fluorescence (AID 1095); details: 635 nm fluorescence, higher = more signal;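 also: score merges 667 nm feature fluorescence with signal to noise over triplicate slides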
[9] = molecular target: Neurogenic locus notch homolog protein 3 (Homo sapiens) (UniProt Q9UM47); assay: NOTCH3 binders on small-molecule microarray, primary screen, biochemical, 635/667 nm fluorescence (AID 1096); details: NOTCH3 binding, 635 nm fluorescence, higher = more signal
[10] = small-molecule microarray binders of probe aEGFR, primary screen, biochemical, biotinylated probe, 635/667 nm fluorescence (AID 1097); details: higher = more signal;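 also: probe is a biotinylated anti-EGFR antibody binding compounds printed on slides; score combines fluorescence near 667 nm and signal to noise of each spot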
[11] = test system: Plasmodium falciparum Sir2 (PF13_0152, Sir2A); assay: pfSir2 binders on small-molecule microarrays, primary screen, biochemical, small-molecule microarray, 635 nm fluorescence (AID 1098); details: small-molecule microarray binding, fluorescence 635 nm; higher = more signal;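 also: score merges spot fluorescence intensity with its signal-to-noise ratio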
[12] = small-molecule microarray binders of probe aDKK1, primary screen, biochemical, biotinylated probe, 635/667 nm fluorescence (AID 1099); details: higher = more signal;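 also: score merges 667nm spot fluorescence with signal to noise across triplicate slides; reference of the scale not given here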
[13] = small-molecule microarray binders of probe aCHRDL2, primary screen, biochemical, biotinylated probe, 635/667 nm fluorescence (AID 1100); details: higher = more signal
[14] = splicing luciferase reporter signal modulators, primary screen, spliceosome inhibition project, cell-based, HEK293, splice +/- reporter (AID 1101); details: luminescence, 24 h, higher = more signal, called active from +8 up or from −8 down;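 also: HEK293 cells carrying a splicing-competent luciferase reporter gene; test concentration not given here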
[15] = molecular target: Fibroblast growth factor 10 (Homo sapiens) (UniProt O15520); assay: FGF10 binders on small-molecule microarrays, primary screen, biochemical, small-molecule microarray, 635 nm fluorescence (AID 1102); details: FGF10 binding, fluorescence 635 nm, higher = more signal
[16] = test system: glycogen synthase kinase-3 (GSK3A per assay name; protocol says GSK3B); assay: GSK3 binders on small-molecule microarrays, primary screen, biochemical, small-molecule microarray, 635 nm fluorescence, GSK3A (AID 1103); details: small-molecule microarray binding, fluorescence 635 nm; higher = more signal; also: the record names both GSK3A and GSK3B
[17] = molecular target: Epidermal growth factor receptor (Homo sapiens) (UniProt P00533); assay: EGFR binders on small-molecule microarrays, primary screen, biochemical, small-molecule microarray, 635 nm fluorescence (AID 1104); details: EGFR binding, higher = more signal;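 also: score merges 667 nm emission intensity with spot signal to noise over triplicate slides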
[18] = molecular target: Follistatin-related protein 3 (Homo sapiens) (UniProt O95633); assay: FSTL3 binders on small-molecule microarrays, primary screen, biochemical, small-molecule microarray, 635 nm fluorescence (AID 1105); details: FSTL3 binding, higher = more signal;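 also: score merges emission near 667 nm and signal to noise per printed spot across three slides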
[19] = molecular target: Dickkopf-related protein 1 (Homo sapiens) (UniProt O94907); assay: DKK1 binders on small-molecule microarrays, primary screen, biochemical, small-molecule microarray, 635 nm fluorescence scan (AID 1106); details: DKK1 binding, higher = more signal;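 also: score merges emission near 667 nm with signal to noise over three replicate slides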
[20] = test system: Inhibin beta A chain (activin A); assay: INHBA (activin A) binders on microarrays, primary screen, biochemical, small-molecule microarray, 635 nm fluorescence scan (AID 1107); details: small-molecule microarray binding, higher = more signal;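 also: mouse activin A protein probed at 4.33 µg/mL on printed slides; score merges bound-protein fluorescence near 667 nm with spot signal-to-noise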

Sequence of Dickkopf-related protein 1 (Homo sapiens) (O94907 whole entry, looked up): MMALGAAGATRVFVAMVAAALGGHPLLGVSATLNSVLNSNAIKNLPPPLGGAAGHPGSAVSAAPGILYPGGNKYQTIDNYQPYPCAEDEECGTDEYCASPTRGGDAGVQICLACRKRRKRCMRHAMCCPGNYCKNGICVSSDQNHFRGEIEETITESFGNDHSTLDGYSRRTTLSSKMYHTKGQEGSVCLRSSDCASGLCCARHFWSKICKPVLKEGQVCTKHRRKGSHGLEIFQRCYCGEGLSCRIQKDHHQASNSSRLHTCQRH
Sequence of Neurogenic locus notch homolog protein 3 (Homo sapiens) (Q9UM47 whole entry, looked up): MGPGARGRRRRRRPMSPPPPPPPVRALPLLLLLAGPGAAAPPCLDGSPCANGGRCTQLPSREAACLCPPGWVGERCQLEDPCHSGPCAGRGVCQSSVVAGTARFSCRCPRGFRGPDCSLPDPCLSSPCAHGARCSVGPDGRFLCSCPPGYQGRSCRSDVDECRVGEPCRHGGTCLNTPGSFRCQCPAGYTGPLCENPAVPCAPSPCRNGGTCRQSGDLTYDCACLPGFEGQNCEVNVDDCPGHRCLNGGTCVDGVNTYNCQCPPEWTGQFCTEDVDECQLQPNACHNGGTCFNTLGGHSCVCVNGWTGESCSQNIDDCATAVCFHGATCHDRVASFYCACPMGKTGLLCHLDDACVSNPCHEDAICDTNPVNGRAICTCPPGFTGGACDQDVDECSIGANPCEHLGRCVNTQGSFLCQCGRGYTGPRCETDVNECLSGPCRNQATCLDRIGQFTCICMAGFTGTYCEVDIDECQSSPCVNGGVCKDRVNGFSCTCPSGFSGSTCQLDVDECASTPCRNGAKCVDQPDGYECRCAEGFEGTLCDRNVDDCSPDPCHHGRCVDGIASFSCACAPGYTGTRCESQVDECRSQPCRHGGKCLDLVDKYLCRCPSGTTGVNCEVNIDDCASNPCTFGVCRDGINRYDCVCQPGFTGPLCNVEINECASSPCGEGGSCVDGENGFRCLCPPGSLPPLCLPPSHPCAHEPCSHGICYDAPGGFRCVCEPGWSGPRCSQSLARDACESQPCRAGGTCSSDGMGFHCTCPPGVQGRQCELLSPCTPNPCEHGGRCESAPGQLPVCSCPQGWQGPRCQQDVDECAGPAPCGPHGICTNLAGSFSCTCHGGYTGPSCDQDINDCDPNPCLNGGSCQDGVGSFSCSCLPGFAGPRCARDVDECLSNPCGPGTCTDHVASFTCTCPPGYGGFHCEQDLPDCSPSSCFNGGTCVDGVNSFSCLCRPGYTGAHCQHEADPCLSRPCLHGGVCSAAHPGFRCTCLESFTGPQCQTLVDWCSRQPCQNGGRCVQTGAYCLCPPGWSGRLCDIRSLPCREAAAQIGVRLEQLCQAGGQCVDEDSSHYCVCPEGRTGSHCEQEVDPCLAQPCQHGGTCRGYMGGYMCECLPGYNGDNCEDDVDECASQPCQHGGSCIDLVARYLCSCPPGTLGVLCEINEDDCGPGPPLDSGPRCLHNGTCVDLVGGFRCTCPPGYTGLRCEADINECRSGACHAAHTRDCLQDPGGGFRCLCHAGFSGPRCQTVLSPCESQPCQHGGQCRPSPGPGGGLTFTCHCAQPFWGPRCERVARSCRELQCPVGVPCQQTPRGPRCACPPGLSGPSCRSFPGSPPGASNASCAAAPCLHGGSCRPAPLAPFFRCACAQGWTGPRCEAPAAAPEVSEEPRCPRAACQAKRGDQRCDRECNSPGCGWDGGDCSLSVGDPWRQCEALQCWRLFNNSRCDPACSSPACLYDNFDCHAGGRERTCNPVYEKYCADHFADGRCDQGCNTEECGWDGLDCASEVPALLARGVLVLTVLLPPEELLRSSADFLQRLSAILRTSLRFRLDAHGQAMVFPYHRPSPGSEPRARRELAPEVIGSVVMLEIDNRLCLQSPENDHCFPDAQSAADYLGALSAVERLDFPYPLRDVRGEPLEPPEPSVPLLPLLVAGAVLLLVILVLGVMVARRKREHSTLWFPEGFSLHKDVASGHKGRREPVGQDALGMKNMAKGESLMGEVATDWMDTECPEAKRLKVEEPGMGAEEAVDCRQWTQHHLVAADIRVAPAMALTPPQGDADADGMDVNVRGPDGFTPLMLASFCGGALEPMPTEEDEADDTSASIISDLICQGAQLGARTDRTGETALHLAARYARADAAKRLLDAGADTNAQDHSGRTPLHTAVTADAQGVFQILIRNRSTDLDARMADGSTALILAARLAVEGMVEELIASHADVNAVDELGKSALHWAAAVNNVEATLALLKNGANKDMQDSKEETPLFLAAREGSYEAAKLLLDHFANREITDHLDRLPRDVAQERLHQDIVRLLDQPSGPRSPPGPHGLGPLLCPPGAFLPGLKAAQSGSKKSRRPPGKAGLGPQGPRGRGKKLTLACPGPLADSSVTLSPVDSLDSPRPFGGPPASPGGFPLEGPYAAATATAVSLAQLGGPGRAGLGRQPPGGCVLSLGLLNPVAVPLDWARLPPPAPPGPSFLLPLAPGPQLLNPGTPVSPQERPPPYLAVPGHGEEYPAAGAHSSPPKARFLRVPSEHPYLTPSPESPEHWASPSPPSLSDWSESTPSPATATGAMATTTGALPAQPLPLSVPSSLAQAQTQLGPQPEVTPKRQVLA
Sequence of Follistatin-related protein 3 (Homo sapiens) (O95633 whole entry, looked up): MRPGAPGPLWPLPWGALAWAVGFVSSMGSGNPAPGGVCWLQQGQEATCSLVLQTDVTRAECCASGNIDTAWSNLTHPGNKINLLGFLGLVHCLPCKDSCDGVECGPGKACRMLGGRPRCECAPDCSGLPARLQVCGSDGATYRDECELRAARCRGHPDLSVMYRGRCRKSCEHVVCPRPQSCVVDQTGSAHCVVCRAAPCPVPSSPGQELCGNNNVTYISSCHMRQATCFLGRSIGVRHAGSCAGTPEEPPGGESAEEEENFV
Sequence of Epidermal growth factor receptor (Homo sapiens) (P00533 whole entry, looked up): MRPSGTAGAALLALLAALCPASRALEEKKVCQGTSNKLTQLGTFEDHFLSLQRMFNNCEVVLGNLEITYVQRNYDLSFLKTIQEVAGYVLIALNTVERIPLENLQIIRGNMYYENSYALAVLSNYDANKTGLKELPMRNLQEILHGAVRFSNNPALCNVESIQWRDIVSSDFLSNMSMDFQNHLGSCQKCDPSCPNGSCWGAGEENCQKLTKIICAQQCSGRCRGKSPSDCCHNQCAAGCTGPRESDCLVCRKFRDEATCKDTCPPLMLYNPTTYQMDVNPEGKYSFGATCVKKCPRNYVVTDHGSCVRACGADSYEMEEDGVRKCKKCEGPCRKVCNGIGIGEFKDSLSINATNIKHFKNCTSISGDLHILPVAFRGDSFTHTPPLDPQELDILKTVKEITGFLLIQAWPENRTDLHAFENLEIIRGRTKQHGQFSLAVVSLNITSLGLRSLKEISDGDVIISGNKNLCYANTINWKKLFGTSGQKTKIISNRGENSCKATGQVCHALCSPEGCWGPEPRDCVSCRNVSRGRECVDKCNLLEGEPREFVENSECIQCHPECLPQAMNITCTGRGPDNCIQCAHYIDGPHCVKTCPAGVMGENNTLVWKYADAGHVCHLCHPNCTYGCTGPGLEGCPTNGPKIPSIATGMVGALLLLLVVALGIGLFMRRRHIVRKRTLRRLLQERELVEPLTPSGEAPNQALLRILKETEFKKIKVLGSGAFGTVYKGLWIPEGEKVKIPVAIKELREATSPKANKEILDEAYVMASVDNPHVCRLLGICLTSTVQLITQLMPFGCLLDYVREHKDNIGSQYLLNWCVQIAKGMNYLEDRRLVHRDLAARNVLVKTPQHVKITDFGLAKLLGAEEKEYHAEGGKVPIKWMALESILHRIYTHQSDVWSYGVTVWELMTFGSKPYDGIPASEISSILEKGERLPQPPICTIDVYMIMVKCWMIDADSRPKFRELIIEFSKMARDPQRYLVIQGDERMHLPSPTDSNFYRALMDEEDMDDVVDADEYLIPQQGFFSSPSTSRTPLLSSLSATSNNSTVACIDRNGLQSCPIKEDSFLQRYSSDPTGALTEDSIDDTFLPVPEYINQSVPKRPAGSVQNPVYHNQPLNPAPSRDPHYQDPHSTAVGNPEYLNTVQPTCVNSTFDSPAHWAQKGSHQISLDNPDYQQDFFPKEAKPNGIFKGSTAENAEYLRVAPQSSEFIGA
Sequence of Fibroblast growth factor 10 (Homo sapiens) (O15520 whole entry, looked up): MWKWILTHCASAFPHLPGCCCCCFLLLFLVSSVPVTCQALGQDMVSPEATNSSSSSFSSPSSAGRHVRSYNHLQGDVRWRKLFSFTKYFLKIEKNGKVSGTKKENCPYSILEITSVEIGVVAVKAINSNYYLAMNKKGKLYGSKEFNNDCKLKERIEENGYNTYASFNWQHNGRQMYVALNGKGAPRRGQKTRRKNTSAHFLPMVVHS
Sequence of Torsin-1A-interacting protein 2 (Homo sapiens) (Q8NFQ8 whole entry, looked up): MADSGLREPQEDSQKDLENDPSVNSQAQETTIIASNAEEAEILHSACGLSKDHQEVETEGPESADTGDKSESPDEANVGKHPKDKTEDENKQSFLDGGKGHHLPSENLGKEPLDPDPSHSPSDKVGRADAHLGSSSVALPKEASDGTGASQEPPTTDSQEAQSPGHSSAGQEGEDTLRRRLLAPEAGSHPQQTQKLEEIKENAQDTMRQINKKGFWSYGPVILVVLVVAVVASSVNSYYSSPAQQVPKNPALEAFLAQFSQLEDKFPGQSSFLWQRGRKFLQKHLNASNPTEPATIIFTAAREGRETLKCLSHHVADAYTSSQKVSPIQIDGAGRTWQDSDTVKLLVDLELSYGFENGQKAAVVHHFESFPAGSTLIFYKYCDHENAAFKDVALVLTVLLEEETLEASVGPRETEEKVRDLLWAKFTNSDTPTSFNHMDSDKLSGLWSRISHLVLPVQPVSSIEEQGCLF

| Compound | composite z-score [1] | z-score [2] | z-score [3] | z-score [4] | composite z-score [5] | z-score [6] | composite z-score [7] | composite z-score [8] | composite z-score [9] | composite z-score [10] | composite z-score [11] | composite z-score [12] | composite z-score [13] | z-score [14] | composite z-score [15] | composite z-score [16] | composite z-score [17] | composite z-score [18] | composite z-score [19] | composite z-score [20] |
| --- | --- | --- | --- | --- | --- | --- | --- | --- | --- | --- | --- | --- | --- | --- | --- | --- | --- | --- | --- | --- |
| CC(C)NC(=O)[C@@]1(c2ccc([N+](=O)[O-])cc2)CC(=O)N(CC23CC4CC(CC(C4)C2)C3)[C@@H]1c1ccc(CO)cc1 | 1.54 | -0.383 (inactive) | -0.822 (inactive) | 0.937 (inactive) | 3.03 | 0.267 (inactive) | 0.707 | 1.57 | 1.02 | 0.837 | 1.4 | 0.998 | 0.931 | -0.279 (inactive) | 0.911 | 1.34 | 0.396 | 1.45 | 1.3 | 0.64 |
| COc1ccc(C(O)C2C=CC3C(=O)N(c4ccccc4)C(=O)C3N2Nc2ccc(C#N)cc2)cc1OCc1ccccc1 (stereo not given) | 1.3 | -0.598 (inactive) | 1.66 (inactive) | 1.38 (inactive) | 2.6 | -1.16 (inactive) | 0.455 | -0.634 | 1.11 | 0.0808 | 1.09 | 1.31 | 1.42 | 0.471 (inactive) | 0.372 | 0.564 | 0.0706 | 0.727 | -0.463 | 0.898 |
| CC(C)=CCCC(C)=CC(O)C1C=CC2C(=O)NC(=O)C2N1Nc1ccccn1 (stereo not given) | 1.56 | -1.17 (inactive) | 0.504 (inactive) | -0.952 (inactive) | 1.8 | -0.978 (inactive) | 0.212 | 1.36 | 1.11 | 0.186 | 1.52 | 0.0536 | -0.319 | -0.121 (inactive) | 1.46 | 1.29 | 1.68 | 1.55 | 1.76 | 1.6 |
| C=CCN1Cc2ccccc2[C@H]2OC(c3ccc(OCCCO)cc3)=N[C@@]2(CCS(=O)(=O)c2ccccc2)C1=O | 1.55 | 0.601 (inactive) | 0.546 (inactive) | 5.35 (inactive) | 2.29 | 0.557 (inactive) | 0.319 | 1.33 | 1.05 | 0.124 | 1.45 | 1.07 | 1.35 | 0.767 (inactive) | 0.728 | 1.26 | 0.714 | 1.38 | 0.933 | 0.852 |
| C=C(COC)/C(=C/C[C@H](OC(C)=O)c1ccccc1OCCO)c1cc(C(=O)OC)ccc1OC | 1.48 | 0.909 (inactive) | -0.662 (inactive) | -0.16 (inactive) | 1.76 | 0.952 (inactive) | -0.0928 | 0.485 | 0.372 | -0.0815 | 0.989 | -0.103 | -0.0952 | -0.907 (inactive) | 1.05 | 0.196 | -0.607 | 0.186 | 0.189 | 0.289 |
| CC(C)NC(=O)[C@@H]1c2ccccc2C(=O)N(Cc2ccc(OC(F)(F)F)cc2)[C@H]1c1ccc(CO)cc1 | 1.54 | 0.0263 (inactive) | -1.24 (inactive) | -1.51 (inactive) | 2.67 | -1.48 (inactive) | 0.734 | 0.756 | 1.11 | 0.587 | 0.471 | 1.21 | 0.696 | -0.211 (inactive) | 1.25 | 1.3 | 0.272 | 1.37 | 0.657 | 0.237 |
| COC(=O)c1cccc([C@H]2OC(=CC(=O)OC(C)C)C[C@@H](c3cccc(C(=O)OC)c3)O2)c1 | 1.55 | -0.132 (inactive) | -2.24 (inactive) | -1.39 (inactive) | 3.6 | -0.259 (inactive) | 0.272 | 1.22 | 0.974 | 0.0297 | 1.26 | 0.515 | 0.284 | 0.599 (inactive) | 1.18 | 1.33 | 0.693 | 1.09 | 0.34 | 0.463 |
| O=C1C2C=CC(C(O)c3ccc([N+](=O)[O-])cc3)N(Nc3ccccc3F)C2C(=O)N1c1ccccc1 (stereo not given) | 0.67 | 0.213 (inactive) | 0.619 (inactive) | 1.05 (inactive) | 1.87 | -0.774 (inactive) | 0.296 | -0.316 | 0.98 | -0.0278 | 1.22 | 0.912 | 0.941 | 1.02 (inactive) | 0.436 | 0.351 | -0.0558 | 0.313 | -0.516 | 0.941 |
| O=C1C[C@@](C(=O)NC2CC2)(c2ccc([N+](=O)[O-])cc2)[C@@H](c2ccc(CO)cc2)N1C1CCCCC1 | 1.52 | -1.19 (inactive) | -2.19 (inactive) | -2.54 (inactive) | 3.12 | 0.778 (inactive) | -0.0139 | 1.74 | 1.07 | -0.0828 | 1.68 | 0.0035 | 0.49 | -0.975 (inactive) | 1.5 | 0.808 | 0.359 | 1.32 | 0.517 | 0.357 |
| O=C1O[C@@H](c2ccccc2)[C@@H](c2ccccc2)N2[C@@H](c3ccccc3OCCO)[C@]3(C(=O)Nc4ccc(C#CCCO)cc43)[C@@H](C(=O)NC[C@H](O)c3ccccc3)[C@H]12 | 1.54 | 2.3 (inactive) | -1.71 (inactive) | 4.29 (inactive) | 3.29 | 0.535 (inactive) | 1.07 | 1.37 | 0.944 | 0.506 | 1.69 | 1.93 | 1.51 | -0.393 (inactive) | 0.428 | -0.0642 | 0.249 | 1.35 | 0.172 | 1.41 |
